# Screening results from PubChem.
# Most compounds without a hit are left out; they make up all but 5.2% or so of the library.
# M18AAP inhibitor: blocks P. falciparum M18 aspartyl aminopeptidase; recombinant PfM18AAP, H-Glu-NHMec fluorogenic cleavage; inhibition, % at 7.35 µM; actives 1.2% (n = 290,000); AID 1822;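 active = inhibition above the campaign mean inhibition over all tested compounds plus 3 SD, cut at about 28% in these data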;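 also: 0% = plate median of test compound wells and 100% = 2 mM ZnCl2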
# CendR NRP1 mod: alters CendR peptide binding to human NRP-1; O14786; FAM-RPARPAR peptide binding to NRP-1, fluorescence polarization; inhibition, % at 25 µM; actives 0.85% (n = 360,000);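 active = inhibition or corrected inhibition above about 18%, plus a signal ratio from 0.5 to 1.5, limit read from the data, passing the limit was not always enough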
# CR mimetic SO: lowers age-related superoxide in aged yeast cells; superoxide response (% of plate mean), % at 10 µM; actives 0.18% (n = 330,000); S. cerevisiae aged cells, superoxide DHE fluorescence; active compounds read low;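 active = superoxide response under a set limit, about three screen SD below normal, cut at about 65% in these data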;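 also: yeast aged for seven days with compound at 30 °C before DHE staining; 100% = average MFI of all compound-treated wells on the plate with controls excluded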
# ALR H2O2 inh: inhibitors of human sulfhydryl oxidase ALR; P55789; purified ALR, DTT oxidation, H2O2 HRP-luminol luminescence; inhibition, % (test concentration not listed); actives 3.8% (n = 290,000);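 active = mean replicate inhibition above about 79%, with every replicate also reaching it, limit read from the data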
# Target sequence (P55789 whole entry, looked up): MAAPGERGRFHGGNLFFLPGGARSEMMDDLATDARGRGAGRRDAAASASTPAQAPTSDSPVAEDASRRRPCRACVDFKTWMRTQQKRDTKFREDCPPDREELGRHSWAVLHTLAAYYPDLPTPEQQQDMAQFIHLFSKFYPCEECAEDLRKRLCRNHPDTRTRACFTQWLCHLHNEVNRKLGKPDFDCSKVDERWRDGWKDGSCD
# APOBEC3A inh: human APOBEC3A DNA deaminase inhibition; actives 0.41% (n = 330,000); inhibition, % at 20 µM; recombinant A3A, FAM/TAMRA ssDNA deamination fluorescence; AID 493011; P31941;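 active = at least 40% inhibition at 20 µM here, with at most 30% in a related deaminase screen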;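 also: plate controls were A3A with DMSO for no effect and wells lacking A3A enzyme for full effect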
# Target sequence (P31941 whole entry, looked up): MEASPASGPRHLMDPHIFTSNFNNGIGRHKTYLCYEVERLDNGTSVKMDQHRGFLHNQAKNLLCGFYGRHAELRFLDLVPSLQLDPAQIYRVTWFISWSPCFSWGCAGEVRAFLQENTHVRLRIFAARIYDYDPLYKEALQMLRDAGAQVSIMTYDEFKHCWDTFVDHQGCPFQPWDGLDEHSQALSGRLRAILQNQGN
# APOBEC3G inh: blocks human APOBEC3G single-stranded DNA deamination; AID 493012; inhibition, % at 20 µM; actives 0.28% (n = 330,000); Q9HC16; recombinant A3G, ssDNA deamination FAM/TAMRA fluorescence;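 active = inhibition of at least 40% at 20 µM, with no more than 30% in the related APOBEC3A deaminase screen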;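 also: plate controls were DMSO wells with A3G for no effect and wells lacking A3G enzyme for full effect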
# A3G conf: APOBEC3G (human) deaminase inhibition, confirmed; inhibition, % at 20 µM; shares compounds with APOBEC3G inh; actives 72% (n = 890); recombinant A3G ssDNA deaminase, UDG/FAM-TAMRA fluorescence;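 active = inhibition reaching a set limit in any replicate at 20 µM, the limit being 80% of the first screen's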
# UDG A3G counter: E. coli UDG inhibition in APOBEC3G counter-screen; 710 tested, under 10 active; UDG counterscreen, FAM/TAMRA oligo fluorescence; shares compounds with APOBEC3G inh; inhibition, % at 20 µM;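 active = compounds giving 40% or more inhibition at 20 µM in any one of the three replicates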;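 also: plate controls were DMSO wells with UDG and oligo for no effect and DMSO wells lacking both for full effect; inhibitors lower the FAM signal released by uracil excision and alkaline cleavage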
# Target sequence (P12295 whole entry, looked up): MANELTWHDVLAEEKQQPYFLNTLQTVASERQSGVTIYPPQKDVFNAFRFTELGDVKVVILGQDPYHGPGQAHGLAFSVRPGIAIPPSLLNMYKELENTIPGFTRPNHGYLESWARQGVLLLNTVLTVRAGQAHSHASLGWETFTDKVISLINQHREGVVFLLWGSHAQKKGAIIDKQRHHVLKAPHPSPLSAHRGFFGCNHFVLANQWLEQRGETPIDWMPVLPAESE
# Active calls of the source: *; i = inactive; nt = not tested or not shown.
SMILES,M18AAP inhibitor,CendR NRP1 mod,CR mimetic SO,ALR H2O2 inh,APOBEC3A inh,APOBEC3G inh,A3G conf,UDG A3G counter
CC(C)(CS(=O)(=O)[O-])NC(=O)CC[N+](C)(C)CCO,-4.6,-32.2,107.9,-1.6,9.2,88.3*,94.0*,nt
S=c1[nH]nc(Cc2cccs2)n1-c1ccccc1,7.0,5.1,78.6,30.0,1.4,56.5*,58.9*,-2.9
COC(=O)c1ccccc1NC1OC(=O)c2ccccc21 (stereo not given),-2.1,-4.9,105.4,10.8,0.0,-0.8,nt,nt
COc1cccc(Nc2n[nH]c(=S)s2)c1,16.7,1.4,77.7,54.2,1.4,58.3*,62.6*,2.3
COc1cc(-c2nc3ccccn3c2N)ccc1O,17.9,5.3,92.5,nt,-3.2,-0.7,nt,nt
O=S(=O)(Nc1ccc(Cl)cc1)c1ccc(N2CCOCC2)c(NC(=S)NC2CC2)c1,6.8,1.8,121.0,-3.8,1.0,46.0*,31.7*,2.0
COc1ccc(NC(=O)CN(C)C(=O)c2cccc(S(=O)(=O)Nc3ccc(OC)cc3)c2)cc1,nt,-0.5,115.2,0.6,-2.2,49.2*,-12.9,-0.6
Cc1nc(-c2ccccc2)sc1-c1n[nH]c(=S)n1C,5.4,3.1,99.2,92.0*,-6.3,43.2*,76.1*,-3.4
CC(=O)Nc1ccc(S(=O)(=O)Nc2nccs2)cc1,6.0,-3.1,98.8,3.7,-0.8,-2.6,nt,nt
CCNc1nc(NCC)nc(N/N=C/c2cc(OC)c(OC)c(OC)c2)n1,-17.6,12.7,98.8,7.5,2.0,8.9,nt,nt
Cc1ccc(NS(=O)(=O)c2ccc(C(=O)N3CCN(c4ncccn4)CC3)cc2)cc1,5.4,-11.3,105.5,-4.1,3.7,-4.8,nt,nt
O=C(Nc1ccc2c(c1)OCCO2)C1CC(O)CN1C(=O)Nc1ccccc1 (stereo not given),-0.6,4.2,86.5,-1.0,1.4,-2.6,nt,nt
CCOc1ccc(NC(=O)CN(C)CC(=O)Nc2cc(Cl)ccc2C#N)cc1OCC,1.4,-8.4,94.5,-8.8,2.7,90.6*,3.7,nt
Cc1ccc(-n2c(N)c(C(N)=O)sc2=S)cc1,12.8,2.5,104.2,18.8,1.0,58.2*,57.9*,-1.1
Cc1cc(/C=N/n2c(COc3ccccc3)nc3ccccc3c2=O)c(O)c([N+](=O)[O-])c1,1.0,-6.7,86.8,-4.1,0.7,-7.3,nt,nt
Cc1sc2ncnc(N3CCN(S(=O)(=O)c4ccccc4)CC3)c2c1C,nt,-9.1,91.2,-13.0,0.9,-4.2,nt,nt
C=CCn1c(-c2cc(Cl)ccc2OC)n[nH]c1=S,16.8,-2.6,90.0,41.5,-4.9,45.7*,81.1*,1.6
CC[C@@H]1C=C(C(=O)O)[C@H](c2ccc(OC)c(OC)c2)N1S(=O)(=O)c1ccc(C)cc1,nt,0.3,86.0,nt,-5.8,-7.3,nt,nt
CC1(C)C[C@@H](O)[C@]2(C)CC[C@]3(C)C(=CCC4[C@@]5(C)CC[C@H](O)[C@](C)(CO)C5CC[C@]43C)[C@@H]2C1 (stereo not given in full),nt,-5.1,101.4,nt,2.7,-0.7,nt,nt
O=C(O)Cc1sc(-c2cccnc2)nc1-c1ccc(Br)cc1,8.6,-15.1,122.2,1.5,-5.0,-9.5,nt,nt
Nc1nnc(SC2CC(=O)N(c3ccccc3)C2=O)s1 (stereo not given),-117.3,10.3,101.0,25.2,0.1,41.7*,25.3,nt
CC1=NN(c2cc(Cl)c(S(=O)(=O)O)cc2Cl)C(=O)C1,nt,-14.6,nt,nt,nt,nt,nt,nt
c1cncc(-c2nnc(-c3cccnc3)nn2)c1,4.0,5.1,107.6,-32.5,6.6,44.0*,22.1*,-0.8
S=c1[nH]nc(-c2ccco2)n1-c1ccc(Br)cc1,nt,2.8,106.2,73.7,-0.9,42.0*,69.0*,-3.4
O=C1C2C3C=CC(CO)(O3)C2C(=O)N1c1ccccc1-c1ccccc1 (stereo not given),-139.9,17.2,76.8,3.6,-3.4,59.7*,68.9*,1.7
SMILES,M18AAP inhibitor,CendR NRP1 mod,CR mimetic SO,ALR H2O2 inh,APOBEC3A inh,APOBEC3G inh,A3G conf,UDG A3G counter
Cn1c(-c2ccc(C(C)(C)C)cc2)n[nH]c1=S,10.3,14.4,89.4,10.4,-2.8,40.5*,73.3*,-0.4
O=C(O)COc1ccccc1/C=N/NC(=O)Cc1csc(Nc2cccc(C(F)(F)F)c2)n1,-3.4,-21.9,102.2,29.1,-1.0,54.9*,14.9,-4.0
Cc1cc(-c2csc(N)n2)c(C)n1CCC(C)C,1.9,-11.0,103.1,-2.4,6.5,40.3*,12.7,nt
Cc1onc(-c2ccccc2)c1C(=O)Nc1nnc(COc2ccc(Cl)cc2)s1,7.8,8.1,109.9,-3.5,-0.9,57.6*,38.4*,-3.0
CCCCC(=O)Nc1sc(C(=O)N(CC)CC)c(C)c1C(=O)OC,25.3,0.8,107.6,nt,1.9,68.0*,67.6*,1.8
C=CCn1c(-c2cccc(OC)c2)n[nH]c1=S,18.1,-6.7,101.9,96.0*,0.1,50.7*,13.3,nt
O=C(CSc1ccccc1)Nc1nnc(COc2ccc(Cl)cc2)s1,20.0,-12.0,78.7,15.3,6.7,43.6*,58.1*,-5.6
Cn1c(-c2sccc2OCc2ccccc2)n[nH]c1=S,8.8,4.2,107.2,96.8*,-1.1,45.3*,78.2*,-3.6
Cc1ccc2c(c1)S(=O)(=O)c1ccc3ccccc3c1N2,nt,-5.8,nt,nt,nt,nt,nt,nt
C/C(=N\Nc1cccc2cccnc12)c1ccc(N)cc1,16.3,-4.6,108.4,-24.8,3.0,58.0*,27.3,nt
Cc1c(Cl)cccc1NC(=O)CCCn1cnc([N+](=O)[O-])n1,-3.1,-0.8,112.5,nt,0.7,1.7,nt,nt
COc1ccccc1-n1c(-c2ccccc2)n[nH]c1=S,17.5,7.9,99.1,29.0,2.9,67.7*,57.8*,-4.2
Cc1cc(=O)oc(C)c1C(=O)NCCc1ccc(F)cc1,-0.6,-7.2,79.5,-6.3,-0.7,-2.1,nt,nt
CC1(C)Cc2c(C#N)c(SCC(=O)O)nc(N3CCOCC3)c2CO1,nt,-17.2,79.7,-3.8,-3.4,61.0*,-8.8,-7.2
O=C(Cc1ccccc1)NNC(=S)NC(=O)c1cccnc1,23.6,-1.4,97.1,-5.4,-3.9,43.4*,13.8,1.3
CCOC(=O)N1CCC(Nc2c(NCCN3CCN(Cc4ccccc4)CC3)c(=O)c2=O)CC1,4.1,-3.0,78.6,2.2,2.9,0.5,nt,nt
COc1cccc(N2CC(NC(=O)C(=O)c3c[nH]c4ccccc34)CC2=O)c1 (stereo not given),nt,1.4,115.8,nt,-2.2,-6.3,nt,nt
CN(C)c1cccc(-c2cc(Nc3ccc(C(C)(C)C)cc3)ncn2)c1,nt,2.9,nt,nt,nt,nt,nt,nt
O=C1CSC(=S)N1N=Cc1c(O)ccc2ccccc12,nt,74.3,nt,nt,nt,nt,nt,nt
